Source: PubChem BioAssay AID652054 (National Center for Advancing Translational Sciences (NCATS), 2013)
Screen size: about 360,000 compounds; about 9,100 (2.5%) were called active. Another 4% or so got no clear call; they are omitted. The entries come from a sample that favours actives as a whole. Unmarked numbers belong to inactive results. Rule as the data show it: active = max response below about -50%; inconclusive = no clear call, values can overlap the other calls; inactive = above that.

What follows are compounds tested against D(3) dopamine receptor (Homo sapiens) (UniProt P35462) (assay: qHTS of D3 Dopamine Receptor Antagonist: qHTS). Conditions: D3R cells, DiscoveRx beta-arrestin luminescence, antagonist mode; active compounds read low.
Sequence of D(3) dopamine receptor (Homo sapiens) (P35462 whole entry, looked up): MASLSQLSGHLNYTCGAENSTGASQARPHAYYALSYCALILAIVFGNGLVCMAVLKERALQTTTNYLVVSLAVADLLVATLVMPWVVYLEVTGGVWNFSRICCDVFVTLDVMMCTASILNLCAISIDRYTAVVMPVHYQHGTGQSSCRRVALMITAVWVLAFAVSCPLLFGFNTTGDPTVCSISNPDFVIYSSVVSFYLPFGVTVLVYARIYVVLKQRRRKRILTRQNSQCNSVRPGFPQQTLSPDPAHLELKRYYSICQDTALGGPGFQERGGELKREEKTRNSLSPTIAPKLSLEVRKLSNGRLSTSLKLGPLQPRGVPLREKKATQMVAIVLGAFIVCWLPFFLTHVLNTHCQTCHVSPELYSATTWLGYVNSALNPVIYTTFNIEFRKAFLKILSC
Text: D3 DARs represent a very important target for the treatment of several neuropsychiatric disorders. Indeed, one of the most promising therapeutic applications for the D3 DAR is in the area of addiction and related disorders. […] These findings have been observed with a number of addictive substances including cocaine, amphetamine, nicotine, and alcohol. […] Antagonism of the D3 DAR may also be therapeutic in the treatment of schizophrenia or psychosis. […] Since the D3 DAR is expressed in areas of the CNS associated with the control of mood and emotion, it has been hypothesized that selective antagonism of the D3 DAR may be effective in treating psychosis without inducing the motor side effects typically seen with D2 DAR antagonists.
This part of the project aims to discover novel antagonist.
NIH Chemical Genomics Center [NCGC]
NIH Molecular Libraries Probe Centers Network [MLPCN]
Assay Submitter (PI): David Sibley, NINDS
Freshly passaged cells are plated in 1536 well white, solid bottom plates at a density of 1500 cells/well in 3microl of complete media. After an overnight incubation at 37 degrees C in 5% CO2, cells are loaded with 23nl of test compound from the compound library (as well as dopamine controls) using a 1536 pintool and incubated at 37 degrees C for 90 minutes. Two microliters of DiscoveRx reagent is then added to all cells, and they are incubated for an additional 30 - 60 minutes at room temperature. Following incubation, luminescence is measured on a ViewLux CCD-based luminometer reader using a 20 sec exposure time.
% is scaled to controls: 0 for no effect and ±100 for the full control effect.

Compound | max response, negative = inhibition
COc1ccc(OCC(=O)NNC(=O)C2CCC2)cc1 | -0.824%
Cc1ccc(S(=O)(=O)N2CCOCC2)cc1NC(=O)c1ccncc1 | -9.56%
O=S(=O)(c1ccccc1)c1nc(-c2ccccc2)oc1NCCCN1CCOCC1 | -64.3% (active)
COCCCn1cc(CN2CC(N(C)C)CS2(=O)=O)nn1 (stereo not drawn) | -10.8%
CC(=O)N/C(=C\c1ccc(F)cc1)C(=O)NC(Cc1ccccc1)C(=O)O (stereo not drawn) | 3.22%
C[C@H]1CN([C@@H](C)CO)C(=O)CCCn2cc(nn2)CO[C@@H]1CN(C)S(=O)(=O)c1cccc(C#N)c1 | 14.4%
COC(=O)C[C@H]1C[C@@H]2c3cc(N(C)C)ccc3O[C@@H]2[C@H](CO)O1 | 17%
OC(COc1ccccc1)CN1CCN(c2cccc(Cl)c2)CC1 (stereo not drawn) | -51.8% (active)
CCN(CC)CCNC(=O)c1ccc(NS(=O)(=O)c2ccc3c(c2)OCCO3)cc1 | 2.66%
O=C(COc1ccc(S(=O)(=O)N2CCCC2)cc1[N+](=O)[O-])N1CCCCC1 | -6.05%
OCCN1CCN(c2ncnc3c2ncn3[C@H]2CN(Cc3ccco3)C[C@@H](CO)O2)CC1 | -7.83%
Cc1cc(NC(=O)c2cc3ccccc3o2)no1 | 3.37%
C[C@H]1CN([C@@H](C)CO)C(=O)CCCn2nncc2CO[C@@H]1CN(C)Cc1ccc(Oc2ccccc2)cc1 | -10.5%
O=Nc1c(O)cc(O)c2ccccc12 | 9%
COc1ccccc1C(CNC(=O)c1cccc(S(=O)(=O)Nc2ccc(F)cc2)c1)N(C)C (stereo not drawn) | -23.9%
COc1ccc(OCC(=O)N2CCN(C(=O)c3cccs3)CC2)cc1 | 5.1%
CSC1=NN(c2ccccc2)CN(c2ccccc2)N1C | -6.6%
Nc1cc(=O)c2[nH]cnc2[nH]1 | 15.5%
O=C(CCCn1c(=O)[nH]c2cc(Cl)ccc2c1=O)NCCN1CCN(c2ccccc2)CC1 | -29.2%
COc1ccc(CCNC(=O)CN(c2ccccc2)S(=O)(=O)c2ccccc2)cc1 | -3.43%
CCn1c(-c2ccncc2)n[nH]c1=S | 0.921%
OC[C@@H]1CN(Cc2ccc(F)cc2)C[C@H](n2cnc3c(NC4CCCC4)ncnc32)O1 | 4.42%

Compound | max response, negative = inhibition
CCCNC(=O)C1(C)CCN(C(=O)c2cc(F)ccc2C)C1 (stereo not drawn) | -11.8%
COc1ccc(-c2ccc(C(=O)NC(C)C)c3occc23)c(C)c1 | 19.9%
COc1ccc2sc(-c3ccccc3OC)c(-c3ccc(OCCN4CCCC4)cc3)c2c1 | -83.2% (active)
O=C(NCCCN1CCOCC1)c1cc(-c2ccc(Cl)cc2)on1 | 4.36%
FC(F)(F)C1CCCN(c2nsc3ccccc23)C1 (stereo not drawn) | -81.7% (active)
N#Cc1cccc(NC(=O)C2CCCN(C(=O)c3ccc(Cl)cc3)C2)c1 (stereo not drawn) | 0.782%
COc1ccc(-c2ccc(Nc3ccc(S(=O)(=O)N4CCCC4)cc3)nn2)cc1OC | 39.5%
CCN(CC(=O)Nc1ccc(NC(C)=O)cc1)C(=O)C1CC(=O)N(c2ccc3c(c2)OCCO3)C1 (stereo not drawn) | 19%
COc1ccc(CCCNC(=O)C2Cc3c(-c4cccc(C(N)=O)c4)ccnc3O2)cc1 (stereo not drawn) | 2.06%
CC(=O)c1c(C)[nH]c(C(=O)NCCCN2CCCC2)c1C | 11.6%
CCOC(=O)c1cc2cc(OC)ccc2n1C1CCN(C)CC1 | -92.9% (active)
COC(=O)[C@@]1(Cc2ccc(OC)cc2)[C@H]2c3cc(C(=O)N4CCCC4)n(Cc4ccc(OC(F)(F)F)cc4)c3C[C@H]2CN1C(=O)c1ccccc1 | 20.3%
COc1ccc(C(=O)NCC[N+](C)(C)C)cc1 | 7.47%
Cc1ccc(NC(=O)CCN2CCc3ccccc3C2)cc1 | -94.8% (active)
Fc1ccccc1CCNc1nnnn1-c1ccccc1 | -77.8% (active)
CCCc1c(-c2ccccc2F)ncn1Cc1ccccc1OC | 2.92%
CC1CC(C)CN(C/C=C/c2ccccc2[N+](=O)[O-])C1 (stereo not drawn) | -73.4% (active)
O=C(CSc1nnc(-c2cccnc2)n1Cc1ccco1)c1ccc(Cl)c(Cl)c1 | 25.5%
Cc1ccc(NC(=S)N(CCN2CCCCC2)Cc2ccco2)cc1C | -70.4% (active)
COc1cncc(-c2cnc3sc(NCCc4ccccn4)nn23)c1 | 60.8%
CN(C)CC/C=C1\c2ccccc2CSc2ccccc21 | -54.4% (active)
CSc1ncnc2c1ncn2CCCNCc1ccco1 | 0.282%

Compound | max response, negative = inhibition
CCOC(=O)C1CCN(C(c2cc3cc(C)cc(C)c3[nH]c2=O)c2nnnn2C2CCCCC2)CC1 (stereo not drawn) | 18.8%
CC1C(=O)N(Cc2cn(CC3CCCCC3)nn2)CCS(=O)(=O)N1Cc1ccc(-c2cccc(N(C)C)c2)cc1 (stereo not drawn) | 0%
CCN(CC)CCn1c2c(c(SCC(=O)Nc3nc4ccccc4s3)nc1=O)CCCC2 | -4.31%
CCOC(=O)C(=Cc1ccccc1OC)C(=O)OCC | -20.5%
COc1ccc([C@H]2C[C@@H](n3cc(COC(=O)c4ccccc4)nn3)[C@H](O)CN2C(=O)c2cccs2)cc1 | -28.2%
Cc1cc(C)nc(N(C#N)CC(=O)Nc2ccccc2)n1 | -15.5%
Cc1cc(=O)oc(C)c1C(=O)NC1CC(C)(C)NC(C)(C)C1 | -75.7% (active)
O=C(/C(=C/c1cccc(Cl)c1)c1nc2ccccc2[nH]1)c1ccccc1 | -87.4% (active)
CCN(CC)CCNC(=O)c1cc(S(C)(=O)=O)ccc1OC | -60.5% (active)
Cc1ccc([C@H]2C[C@H](O)[C@@H](n3cc(COC(=O)c4ccccc4)nn3)CN2CC2CCCCC2)cc1 | 1.62%
CN1CCN(CCNC(=O)Nc2ccc([N+](=O)[O-])cc2)CC1 | -6.94%
Nc1cccc(-c2cncc(N3CCN(Cc4ccccn4)CC3)n2)c1 | -4.86%
Cc1nnc(NC(=O)c2ccc3nccnc3c2)s1 | -10.2%
O=C(Nc1ccc(F)cc1)C(CCc1ccccc1)N1CCN(CC(=O)N2CCCC2)CC1 (stereo not drawn) | -21.4%
COCOCCn1cc(CN2CCS(=O)(=O)N(Cc3ccc(-c4ccccc4)cc3)C(CC(C)C)C2=O)nn1 (stereo not drawn) | 13%
CCc1nc2ccc(C(=O)Nc3cc(-c4ccccc4)ccc3OC)cn2c1N(CC)CC(=O)N(C)C | -16.4%
COc1ccccc1CN1CCN(Cc2cc(OC)c(OC)cc2OC)CC1 | -21.9%
COc1ccc(C(=O)C(OP(=O)(OC)OC)c2ccccc2OC)cc1 (stereo not drawn) | 2.58%
CNC[C@H]1OCc2cnnn2CCCC(=O)N([C@H](C)CO)C[C@@H]1C | 11.4%
O=[N+]([O-])c1ccccc1S(=O)(=O)Nc1cccc2cccnc12 | -72% (active)
CCCNC(=O)c1cc(C2CCCCN2S(=O)(=O)c2ccc(C#N)cc2)on1 (stereo not drawn) | 15.7%
CCOC(=O)C1C(C)C(C(C)(C)C)N(S(=O)(=O)c2ccc(C)cc2)C1c1ccccc1 (stereo not drawn) | 15.8%

Compound | max response, negative = inhibition
N#Cc1nc(N)nc(N(c2ccccc2)c2ccccc2)n1 | -74% (active)
COC(=O)[C@@]12C[C@@H](CC(=O)NCCCCc3ccccc3)C(=O)N(Cc3ccccc3)C1=CCC(C)(C)C2 | -9.89%
O=C1NC[C@H](CCCCN2C[C@H](Cc3ccc(O)cc3)N(CCc3ccccc3)C(=O)C2=O)N(CCc2ccccc2)C1=O | 4.98%
CN1CCN(c2ccc3c(c2)OC[C@H](Cc2ccccc2)NS3(=O)=O)CC1 | -23%
CCn1c(SCC(=O)NCC2CCCO2)nc2ccccc21 (stereo not drawn) | 1.46%
O=C(CN1CCN(C(=O)c2ccco2)CC1)Nc1ccc2c(c1)OCO2 | -5.37%
CCC(C)CN1C(=O)CN(S(C)(=O)=O)CC1(C)C(=O)Nc1ccc2c(c1)OCCO2 (stereo not drawn) | 15.4%
COc1ccc(N)cc1NC(=O)CN1CCOCC1 | 60.4%
CN(C)CCOC(=O)C(c1ccccc1)C1(O)CCCC1 (stereo not drawn) | -12.5%
O=C(Nc1cc(S(=O)(=O)N2CCOCC2)ccc1Cl)c1cc(=O)c2ccccc2o1 | 17%
COc1ccccc1N1CCN(CCCCOc2ccc(F)cc2)CC1 | -78.2% (active)
CN(Cc1ccccc1)C(=O)c1cccc(C(=O)N(C)Cc2ccccc2)c1 | -13%
O=C(NCc1ccc(F)cc1F)[C@@H]1CCCN1C(=O)[C@@H]1CCCN1C(=O)c1cccc(Cl)c1 | -16.8%
COc1ccc(Sc2ccc(NC(=O)c3cccc(Cl)c3)cc2C#N)cc1 | 28.7%
CC(C)[C@H](NC(=O)OCc1ccccc1)C(=O)OCc1ccccc1 | -14.6%
O=S1(=O)CC(N2CCN(Cc3ccccc3F)CC2)CN1Cc1cn(Cc2cccc(C(F)(F)F)c2)nn1 (stereo not drawn) | 1.97%
Cc1ccc([C@@H]2CC(=O)[C@@H]3CN(S(=O)(=O)c4ccc(C)cc4)[C@H](c4ccccc4F)C[C@@H]3N2S(=O)(=O)c2ccc(Cl)cc2)cc1 | 4.51%
Cc1cc(NC(=O)c2ccc(F)cc2)ccc1NC(=O)c1ccco1 | -99.6% (active)
COc1c(C)cc(C(O)c2ncc(-c3cccc(C(F)(F)F)c3)[nH]2)cc1C (stereo not drawn) | 0%
O=C1C(Cl)=C(Oc2ccccc2)C(=O)c2ccccc21 | -90.6% (active)
O=C(c1ncn2c1c(=O)[nH]c1ccccc12)N1CCc2ccccc2C1 | 1.07%
COCOCCn1cc(CN2CCS(=O)(=O)N(Cc3ccc(-c4ccc(OC)cc4)cc3)C(CC(C)C)C2=O)nn1 (stereo not drawn) | 10.8%
